# Laboratory results taken from PubChem BioAssay (NCATS).
# Unmarked numbers belong to inactive results. Records with an inconclusive call do not appear. Entries that show only a call come without a potency. Active and inactive are the calls of the source. Unless noted, calls follow the shape of the dose curve; as a rule, active = well fitted curve in the direction sought with a large enough effect; inconclusive = small, poorly fitted or top-dose-only effect, or another doubt; inactive = no such curve, though single readings can be large; an effect the other way counts as inactive or inconclusive.
# Tests used:
# [1] = qHTS for Inhibitors of Ubiquitin-specific Protease USP2a Using CHOP2 as the Reporter: K633 Counterscreen (AID 652168)
# Method in brief: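 Cell-free interference counterscreen without USP2a: compounds pinned into enzyme-free buffer (20 mM Tris pH 8, 2 mM beta-mercaptoethanol, 0.05% Chaps), then DiUb K48-4IQF substrate added (100 nM stock); fluorescence read kinetically, Ex 525/Em 598.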
# [2] = qHTS for Inhibitors of Ubiquitin-specific Protease USP2a Using CHOP2 as the Reporter: Cytotox Assay (AID 652170); also: nearly all actives have a fitted effect of over 70% in size
# Method in brief: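 HCT116 human colon cancer cells, 600 per well in DMEM with 10% FBS, exposed to compounds for 72 hr at 37 deg C. ATP measured by CellTiter-Glo luminescence, normalized to DMSO cells and no-cell background.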
# [3] = target: Ubiquitin carboxyl-terminal hydrolase 2 (Homo sapiens) (UniProt O75604); assay: qHTS for Inhibitors of Ubiquitin-specific Protease USP2a Using CHOP2 as the Reporter: K484 Substrate (AID 652173); conditions: USP2 cleavage of DiUb K48 IQF substrate, fluorescence;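 also: cleavage of internally quenched K48 di-ubiquitin substrate measured as rising fluorescence over time; potency is read from the fitted curve at half-maximal effect; nearly all actives have a fitted effect of over 70% in size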
# Method in brief: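 USP2 (dispensed at 5 nM) was pinned with compounds, then DiUb K48 internally quenched fluorescent substrate (dispensed at 100 nM) was added. The buffer was 20 mM Tris pH 8, 2 mM beta-mercaptoethanol and 0.05% CHAPS. Cleavage was read kinetically as rising fluorescence, Ex 525/Em 598.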
# [4] = target: Rap guanine nucleotide exchange factor 3 (Homo sapiens) (UniProt O95398); assay: Confirmatory qHTS for antagonist of cAMP-regulated guanine nucleotide exchange factor 3 (EPAC1) (AID 1645880); conditions: EPAC1 Rap1B-BODIPY-GDP exchange, fluorescence; activity, negative = inhibition: at 115 µM (top of the series); also: nearly all actives have a fitted effect of over 55% in size; also: potency is read from the fitted curve at half-maximal effect
# Method in brief: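 Nucleotide exchange uses 100 nM EPAC1, 250 nM RAP1B-BODIPY-GDP and 50 uM GDP, with compounds in a concentration-titration series. After 5 min at room temperature, fluorescence (480 nm ex/540 nm em) is read every 5 min for 30 min. Data are normalized to control ATA and DMSO.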
# [5] = target: Rap guanine nucleotide exchange factor 3 (Homo sapiens) (UniProt O95398); assay: Confirmatory qHTS for agonist of cAMP-regulated guanine nucleotide exchange factor 3 (EPAC1) (AID 1645881); also: nearly all actives have a fitted effect of over 75% in size; also: potency is read from the fitted curve at half-maximal effect;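 as to activation: EPAC1 catalysed release of BODIPY-GDP from Rap1B seen as fluorescence loss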
# [6] = target: Rap guanine nucleotide exchange factor 4 (Homo sapiens) (UniProt Q8WZA2); assay: Confirmatory qHTS for agonist of cAMP-regulated guanine nucleotide exchange factor 4 (EPAC2) (AID 1645884);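 also: nucleotide exchange releases bodipy-GDP from Rap1 and this lowers its fluorescence; nearly all actives have a fitted effect of over 65% in size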; also: potency is read from the fitted curve at half-maximal effect
# [7] = target: Rap guanine nucleotide exchange factor 3 (Homo sapiens) (UniProt O95398); assay: Counterscreen qHTS for antagonist of cAMP-regulated guanine nucleotide exchange factor 3 (EPAC1) (AID 1645888); also: potency is read from the fitted curve at half-maximal effect
# Method in brief: (§1)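 Rap1B-BODIPY-GDP 250 nM + GDP 50 uM; cpds 7-pt, final 9.74 nM–152 uM (activator mode) or from 7.32 nM upwards (inhibitor mode); RT; FI 480/540 nm at 5 and 30 min, then ± cAMP, reread.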
# [8] = target: Tumor susceptibility gene 101 protein (Homo sapiens) (UniProt Q99816); assay: qHTS Assay for Iinhibitors of HIV-1 Budding by Blocking the Interaction of PTAP/TSG101: Hit Validation (AID 651600); also: potency is read from the fitted curve at half-maximal effect; nearly all actives have a fitted effect of over 70% in size
# Method in brief: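 Measuring PTAP–Tsg101 interaction by FP: protein at 10 uM and fluorescent peptide at 50 nM (final), buffer 10 mM HEPES pH 7.5 with 0.15 M NaCl, 3 mM EDTA, 0.1 mM TCEP, 0.01% Tween 20; 20 min incubation, r.t.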
# [9] = target: Rap guanine nucleotide exchange factor 3 (Homo sapiens) (UniProt O95398); assay: Counterscreen qHTS for agonist of cAMP-regulated guanine nucleotide exchange factor 3 (EPAC1) (AID 1645889); also: nearly all actives have a fitted effect of over 40% in size; also: potency is read from the fitted curve at half-maximal effect
# Method in brief: as §1
# [10] = Stat Signaling Pathway (AID 446; active = well fitted curve in either direction with a large enough effect, not every such curve was filed as active;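 also: ME-180 cervical cancer cells given 40 pM IL-6 alongside compound; SIE-controlled beta-lactamase reporter measured as 460/530 nm FRET emission ratio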)
# Method in brief: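 Reporter line: ME-180 cervical carcinoma, SIE-beta-lactamase. Treatment: compound with 40 pM IL-6, 5 hrs, 37 C, in low-serum OPTI-MEM with 10 mM HEPES pH 7.3. Detection: 460/530 nm fluorescence.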
# [11] = target: Glucocorticoid receptor (Homo sapiens) (UniProt P04150); assay: GR-GFP Redistribution (AID 450;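 active = compounds whose dose series gives a full or clear partial fitted curve of increased nuclear translocation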; also: potency is read from the fitted curve at half-maximal effect); conditions: U2OS GR-GFP nuclear translocation, laser cytometry, 2 h
# [12] = target: Cytochrome P450 3A4 (Homo sapiens) (UniProt P08684); assay: qHTS Assay for Inhibitors and Substrates of Cytochrome P450 3A4 (AID 884); also: potency is read from the fitted curve at half-maximal effect; nearly all actives have a fitted effect of over 50% in size
# Method in brief: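 20 nM human CYP3A4 with 25 uM Luciferin-PPXE (at KM) in 200 mM KPO4, preincubated 10 min with compound; NADPH regeneration started a 60 min RT reaction. Luciferin detected by luminescence, normalized to 57 uM ketoconazole as full inhibition.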
# [13] = target: Cytochrome P450 3A4 (Homo sapiens) (UniProt P08684); assay: qHTS Assay for Activators of Cytochrome P450 3A4 (AID 885); also: nearly all actives have a fitted effect of over 65% in size
# Method in brief: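 Signal was normalized against complete inhibition by 57 uM ketoconazole. The reaction used 20nM CYP3A4 with 25uM Luciferin-PPXE, 10-min compound preincubation and a 60-min NADPH-supported step at RT.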
# Rap guanine nucleotide exchange factor 3 (Homo sapiens), sequence (O95398 whole entry, looked up): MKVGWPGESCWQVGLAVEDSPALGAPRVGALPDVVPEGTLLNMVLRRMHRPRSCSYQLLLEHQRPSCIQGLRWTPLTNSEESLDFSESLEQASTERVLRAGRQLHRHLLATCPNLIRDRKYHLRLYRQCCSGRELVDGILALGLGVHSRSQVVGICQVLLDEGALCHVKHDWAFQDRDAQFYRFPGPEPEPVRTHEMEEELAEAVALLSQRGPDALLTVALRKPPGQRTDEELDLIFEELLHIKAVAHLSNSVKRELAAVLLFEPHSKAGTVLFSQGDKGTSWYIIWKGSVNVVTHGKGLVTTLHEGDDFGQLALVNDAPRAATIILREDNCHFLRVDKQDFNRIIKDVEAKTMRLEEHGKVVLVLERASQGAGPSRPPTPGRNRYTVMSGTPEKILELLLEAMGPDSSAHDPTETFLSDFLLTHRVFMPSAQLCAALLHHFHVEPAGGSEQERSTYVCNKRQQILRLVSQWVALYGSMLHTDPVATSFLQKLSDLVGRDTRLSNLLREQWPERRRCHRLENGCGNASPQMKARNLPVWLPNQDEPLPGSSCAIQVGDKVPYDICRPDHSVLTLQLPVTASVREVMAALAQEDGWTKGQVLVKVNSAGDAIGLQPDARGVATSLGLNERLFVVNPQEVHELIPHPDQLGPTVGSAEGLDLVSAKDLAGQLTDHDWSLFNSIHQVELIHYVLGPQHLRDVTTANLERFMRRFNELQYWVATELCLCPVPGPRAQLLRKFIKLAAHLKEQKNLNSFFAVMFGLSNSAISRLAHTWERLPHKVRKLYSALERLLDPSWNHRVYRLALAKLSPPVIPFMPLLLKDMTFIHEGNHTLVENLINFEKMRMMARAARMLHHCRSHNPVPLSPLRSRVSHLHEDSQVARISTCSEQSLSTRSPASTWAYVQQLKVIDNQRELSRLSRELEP
# Rap guanine nucleotide exchange factor 4 (Homo sapiens), sequence (Q8WZA2 whole entry, looked up): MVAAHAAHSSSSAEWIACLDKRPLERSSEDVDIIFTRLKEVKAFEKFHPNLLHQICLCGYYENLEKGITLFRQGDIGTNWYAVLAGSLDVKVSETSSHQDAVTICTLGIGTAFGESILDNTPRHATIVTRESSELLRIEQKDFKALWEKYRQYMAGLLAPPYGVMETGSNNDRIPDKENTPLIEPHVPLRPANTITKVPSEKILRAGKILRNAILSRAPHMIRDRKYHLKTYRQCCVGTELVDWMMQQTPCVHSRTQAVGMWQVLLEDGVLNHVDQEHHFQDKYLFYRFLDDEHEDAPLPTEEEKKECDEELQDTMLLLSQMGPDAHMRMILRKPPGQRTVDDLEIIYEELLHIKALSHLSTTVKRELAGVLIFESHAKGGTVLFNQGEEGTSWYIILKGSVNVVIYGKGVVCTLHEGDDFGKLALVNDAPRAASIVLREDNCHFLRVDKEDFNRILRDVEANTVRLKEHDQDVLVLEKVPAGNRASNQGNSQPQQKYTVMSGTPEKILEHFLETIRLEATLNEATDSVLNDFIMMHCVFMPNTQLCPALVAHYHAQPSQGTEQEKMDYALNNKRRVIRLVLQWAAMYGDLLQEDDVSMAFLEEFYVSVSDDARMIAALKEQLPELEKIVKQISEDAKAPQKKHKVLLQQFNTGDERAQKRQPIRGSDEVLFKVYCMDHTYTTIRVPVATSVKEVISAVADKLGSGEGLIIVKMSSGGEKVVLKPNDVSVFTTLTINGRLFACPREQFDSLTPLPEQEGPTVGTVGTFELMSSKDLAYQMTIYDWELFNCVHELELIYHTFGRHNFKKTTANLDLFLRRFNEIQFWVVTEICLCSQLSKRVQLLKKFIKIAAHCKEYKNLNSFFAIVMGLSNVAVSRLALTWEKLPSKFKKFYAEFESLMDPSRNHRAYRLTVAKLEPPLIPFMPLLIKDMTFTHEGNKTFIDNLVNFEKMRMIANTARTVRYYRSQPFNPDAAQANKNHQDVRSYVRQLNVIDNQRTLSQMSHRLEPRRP
# Cytochrome P450 3A4 (Homo sapiens), sequence (P08684 whole entry, looked up): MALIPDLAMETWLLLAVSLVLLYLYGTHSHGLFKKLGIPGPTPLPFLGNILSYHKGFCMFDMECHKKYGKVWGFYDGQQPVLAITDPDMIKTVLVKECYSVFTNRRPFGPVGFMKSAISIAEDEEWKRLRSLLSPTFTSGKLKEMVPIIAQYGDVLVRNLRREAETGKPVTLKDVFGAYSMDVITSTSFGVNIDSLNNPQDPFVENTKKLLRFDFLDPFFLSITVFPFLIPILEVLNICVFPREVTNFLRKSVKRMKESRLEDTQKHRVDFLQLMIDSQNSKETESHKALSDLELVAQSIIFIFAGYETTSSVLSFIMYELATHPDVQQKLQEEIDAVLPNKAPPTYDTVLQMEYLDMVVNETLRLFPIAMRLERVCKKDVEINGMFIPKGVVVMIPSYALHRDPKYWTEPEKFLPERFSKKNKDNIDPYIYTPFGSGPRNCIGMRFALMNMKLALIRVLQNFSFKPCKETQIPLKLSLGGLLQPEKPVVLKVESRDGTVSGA
# Tumor susceptibility gene 101 protein (Homo sapiens), sequence (Q99816 whole entry, looked up): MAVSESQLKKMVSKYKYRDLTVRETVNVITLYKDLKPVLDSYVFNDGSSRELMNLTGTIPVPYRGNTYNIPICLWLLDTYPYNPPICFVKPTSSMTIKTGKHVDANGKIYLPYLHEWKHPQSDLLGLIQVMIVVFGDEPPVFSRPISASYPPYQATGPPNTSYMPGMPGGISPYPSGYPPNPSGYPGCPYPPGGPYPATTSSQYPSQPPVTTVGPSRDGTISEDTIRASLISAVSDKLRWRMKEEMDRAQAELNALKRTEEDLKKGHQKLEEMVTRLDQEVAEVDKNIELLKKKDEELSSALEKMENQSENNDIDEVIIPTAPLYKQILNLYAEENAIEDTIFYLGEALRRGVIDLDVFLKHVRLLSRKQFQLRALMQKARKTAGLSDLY
# Ubiquitin carboxyl-terminal hydrolase 2 (Homo sapiens), sequence (O75604 whole entry, looked up): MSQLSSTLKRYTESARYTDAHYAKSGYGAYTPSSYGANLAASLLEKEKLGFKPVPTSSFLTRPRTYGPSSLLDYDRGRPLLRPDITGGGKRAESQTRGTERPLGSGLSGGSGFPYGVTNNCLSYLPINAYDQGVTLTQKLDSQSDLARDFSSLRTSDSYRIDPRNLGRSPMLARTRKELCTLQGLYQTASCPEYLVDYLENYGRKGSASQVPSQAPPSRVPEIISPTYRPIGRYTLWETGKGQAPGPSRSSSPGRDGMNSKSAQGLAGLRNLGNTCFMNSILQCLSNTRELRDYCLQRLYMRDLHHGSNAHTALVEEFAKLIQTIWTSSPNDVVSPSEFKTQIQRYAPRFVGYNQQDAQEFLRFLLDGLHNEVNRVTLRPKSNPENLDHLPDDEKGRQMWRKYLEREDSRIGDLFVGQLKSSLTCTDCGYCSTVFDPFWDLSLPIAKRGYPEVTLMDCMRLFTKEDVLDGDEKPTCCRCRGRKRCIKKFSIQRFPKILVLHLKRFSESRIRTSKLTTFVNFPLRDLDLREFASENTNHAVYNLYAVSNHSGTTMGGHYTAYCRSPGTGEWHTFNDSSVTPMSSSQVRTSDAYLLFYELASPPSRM
# Glucocorticoid receptor (Homo sapiens), sequence (P04150 whole entry, looked up): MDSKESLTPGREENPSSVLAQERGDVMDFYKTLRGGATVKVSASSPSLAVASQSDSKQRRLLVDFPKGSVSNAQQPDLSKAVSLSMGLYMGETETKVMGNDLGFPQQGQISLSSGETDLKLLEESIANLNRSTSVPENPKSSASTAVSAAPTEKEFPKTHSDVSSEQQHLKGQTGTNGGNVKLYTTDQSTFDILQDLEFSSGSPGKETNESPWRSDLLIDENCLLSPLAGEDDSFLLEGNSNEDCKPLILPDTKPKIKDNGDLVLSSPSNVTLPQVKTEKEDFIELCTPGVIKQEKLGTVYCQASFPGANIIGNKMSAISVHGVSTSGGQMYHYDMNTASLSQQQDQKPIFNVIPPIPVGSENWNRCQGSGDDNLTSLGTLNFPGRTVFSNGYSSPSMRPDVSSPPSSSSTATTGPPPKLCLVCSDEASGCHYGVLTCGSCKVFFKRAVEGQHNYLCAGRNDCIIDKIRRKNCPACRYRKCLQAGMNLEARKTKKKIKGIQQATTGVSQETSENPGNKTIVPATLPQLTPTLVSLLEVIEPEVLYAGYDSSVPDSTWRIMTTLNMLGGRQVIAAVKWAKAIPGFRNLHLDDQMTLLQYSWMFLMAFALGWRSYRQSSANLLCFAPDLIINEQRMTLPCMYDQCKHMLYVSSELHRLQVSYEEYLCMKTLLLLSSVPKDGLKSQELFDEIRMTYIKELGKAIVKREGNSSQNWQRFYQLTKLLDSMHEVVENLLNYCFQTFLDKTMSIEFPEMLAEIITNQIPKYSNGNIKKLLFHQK
structure (smiles),measurement,setting,value
Cc1cc(NS(=O)(=O)c2ccc(Nc3nc(-c4ccc(C)c(C)c4)cs3)cc2)no1,outcome,[1],inactive
same,outcome,[2],inactive
same,Potency,[3],27.3 µM (active)
same,Potency,[4],75.7 µM (active)
same,Potency,[5],inactive
same,Potency,[6],inactive
same,Potency,[7],inactive
Oc1[nH]c2ccc(Br)cc2c1N=Nc1ccc(F)cc1,Potency,[8],10.3 µM (active)
same,Potency,[4],84.9 µM (active)
same,Potency,[5],inactive
same,Potency,[6],inactive
same,Potency,[7],70.8 µM (active)
same,Potency,[9],inactive
CCOC(=O)C1(Cc2ccccc2)C(=O)Nc2ccccc21 (centres undefined),Potency,[4],inactive
same,Potency,[5],inactive
same,activation,[6],"2.58% [at 17.1 µM, percent relative to cAMP agonist control]"
same,activation,[9],32.7% [at 30.8 µM]
CCOC(=O)C(Cc1ccc(Cl)cc1Cl)c1ccno1 (centres undefined),Potency,[4],inactive
same,Potency,[5],inactive
same,Potency,[6],inactive
same,Potency,[9],inactive
Cc1nc(S/C(=C/c2ccc(-c3cc(Cl)ccc3C)o2)C(=O)O)n[nH]1,Potency,[4],26.9 µM (active)
same,Potency,[5],inactive
same,Potency,[6],inactive
same,Potency,[9],inactive
COc1ccc2c(c1)CCC1(C)CC(=O)C(Br)=C21 (centres undefined),Potency,[4],inactive
same,Potency,[5],inactive
same,Potency,[6],inactive
same,Potency,[9],inactive
Cc1cccc(Cn2c(C)nc3c(N)c(C)c(C)cc32)c1,Potency,[4],inactive
same,Potency,[5],inactive
same,Potency,[6],inactive
same,Potency,[9],inactive
COCCCNC(=O)C(C#N)c1nc2ccccc2nc1N1CCN(Cc2ccccc2)CC1 (centres undefined),outcome,[10],inactive
same,Potency,[11],> 20.6 µM
same,Potency,[4],75.7 µM (active)
same,Potency,[5],inactive
same,Potency,[6],inactive
same,Potency,[7],inactive
same,Potency,[9],inactive
COc1ccc(NS(=O)(=O)c2cc(N)ccc2N2CCCCC2)cc1,Potency,[4],inactive
same,Potency,[5],inactive
same,Potency,[6],inactive
same,Potency,[9],inactive
Cc1cc(C)c2nc(N3C(=O)C(O)=C(C(=O)c4ccco4)C3c3cccc(O)c3)sc2c1 (centres undefined),Potency,[4],26.9 µM (active)
same,Potency,[5],inactive
same,Potency,[6],inactive
same,Potency,[9],inactive
CC(C)(C)NC(=O)C(c1ccc(C(F)(F)F)cc1)n1c(=O)c(-c2ccco2)nc2ccccc21 (centres undefined),Potency,[4],75.7 µM (active)
same,Potency,[5],inactive
same,Potency,[6],inactive
same,Potency,[9],inactive
COc1cc(C(=O)c2ccccc2)c([N+](=O)[O-])cc1OC,Potency,[4],inactive
same,Potency,[5],inactive
same,Potency,[6],inactive
same,Potency,[9],inactive
CCOC(=O)/C(C#N)=C\c1ccc(N2CCN(C/C=C/c3ccccc3)CC2)cc1,Potency,[8],20.6 µM (active)
same,Potency,[4],inactive
same,Potency,[5],79.4 µM (active)
same,Potency,[6],100 µM (active)
same,Potency,[7],inactive
same,Potency,[9],70.8 µM (active)
CC(C)Cn1c(N)c(C(=O)COC(=O)c2cc(-c3ccco3)nc3ccccc23)c(=O)n(C)c1=O,Potency,[12],15.8 µM (active)
same,outcome,[13],inactive
same,Potency,[4],30.1 µM (active)
same,Potency,[5],inactive
same,Potency,[6],inactive
same,Potency,[7],inactive
same,Potency,[9],inactive
